The campaign covered roughly 46,000 compounds. About 900 (2%) were called active. About 1% were inconclusive and are not listed. The full list was thinned out, with actives kept by preference. Values without a mark were called inactive. Cut-off read from the data, not from the text of the source: active = ROS induction above about 79% (passing the limit was not always enough); inconclusive = no clear call, values can overlap the other calls.

The experiment is described as follows: ROS inducers in U2OS cancer cells, primary screen, cell-based, H2DCF-DA fluorescence (AID 624156).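 Note: 0% = DMSO vehicle median and 100% = reference compound median.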 As to conditions: at 10 µM, stronger effect = higher value.
With `[N-]=[N+]=Nc1ccccc1C[C@@]1(C(=O)NCc2ccccc2)N=C(c2ccc(OCCCO)cc2)O[C@@H]1c1ccccc1`, the ROS induction (% of piperlongumine) was 30.8%. Regarding `C[C@H](CO)N1C[C@H](C)[C@@H](CN(C)C(=O)Nc2ccc3c(c2)OCO3)Oc2c(cccc2N(C)C)C1=O`, the ROS induction (% of piperlongumine) was 6.93%.

With `CC(C)(C)n1ncc2c(=O)n(Cc3ccc(Cl)cc3)cnc21`, the ROS induction (% of piperlongumine) is -3.3%. To `CNC(=O)CN1C(=O)c2ccccc2S1(=O)=O` belongs 3.08%; to `C[C@H]1CN([C@@H](C)CO)C(=O)c2cccc(NS(=O)(=O)c3ccc(Cl)cc3)c2O[C@@H]1CN(C)Cc1ccc(Oc2ccccc2)cc1`, 23.2%.

With `CN(C)c1ccc(/C=C(\C#N)S(=O)(=O)c2ccccc2)cc1C#N`, the ROS induction (% of piperlongumine) is -4.92%. To `C[C@H](CO)N1C[C@H](C)[C@H](CN(C)C(=O)Nc2ccc(C(F)(F)F)cc2)Oc2ccc(NC(=O)Nc3ccccc3)cc2C1=O` belongs 84% (active); to `O=C(Nc1ccc(-n2nncc2-c2ccccc2)cc1)c1ccc(S(=O)(=O)N2CCCCC2)cc1`, 51.9%. Then `COc1ccc(NS(=O)(=O)c2ccc3c4c(cccc24)C(=O)S3)cc1`, with 35.7%; and `Cc1cccc(NC(=O)c2nnn(-c3cccc(C(F)(F)F)c3)c2N)c1`, with -17.1%. Turning to `CC(=NCc1ccco1)C1=C(O)c2ccccc2C1=O`, the ROS induction (% of piperlongumine) is 146% (active). With `C[C@@H]1CCCCO[C@@H](CN(C)Cc2ccncc2)[C@@H](C)CN([C@H](C)CO)C(=O)c2cc(NS(=O)(=O)c3cccs3)ccc2O1`, the ROS induction (% of piperlongumine) was 104% (active).

On to `CCOC(=O)c1c(C)nn(-c2ncccc2NC(=O)CCC(=O)O)c1C`, for which the ROS induction (% of piperlongumine) is -11.2%. Then `C[C@@H]1CN([C@@H](C)CO)C(=O)c2cc(NC(=O)C3CC3)ccc2O[C@H]1CN(C)C`, with -0.632%. Then `C[C@H](CO)N1C[C@H](C)[C@H](CN(C)C(=O)NC2CCCC2)Oc2ncc(-c3ccc(F)cc3)cc2C1=O`, with 14.3%. In the case of `COc1cccc(CNC(=O)CCn2nc(-c3ccccc3)ccc2=O)c1`, the ROS induction (% of piperlongumine) is -6.11%. To `Cc1ccc(NC(=O)c2ccc(CSc3ccccn3)cc2)c(C)c1` belongs -9.72%; to `CCCN(c1ccccc1OC)S(=O)(=O)c1cc(Br)cnc1N`, 1.12%; to `C[C@H](CO)N1C[C@H](C)[C@H](CN(C)C(=O)Nc2ccc(F)cc2)Oc2ncc(-c3cc4ccccc4o3)cc2C1=O`, 130% (active). To `COC(=O)c1ccccc1NC(=O)CSc1n[nH]c(-c2ccncc2)n1` belongs -0.326%; to `O=C(CCCn1c(=O)c2cccn2c2ccccc21)N1CCCCC1`, -0.17%. As to `O=C(N/N=C/c1cc(F)ccc1O)c1ccccc1O`, the ROS induction (% of piperlongumine) was -13.6%. Then `C=CCN(C(=O)Cc1ccc(OC)cc1)c1nnc(-c2ccc(Cl)cc2)s1`, with -4.96%. On to `CC(=O)Nc1ccc(Nc2c3c4c(cccc4[nH]c2=O)C(=O)c2ccccc2-3)cc1`, for which the ROS induction (% of piperlongumine) was 105% (active). In the case of `O=C(N1CCCc2ccccc21)N1c2ccccc2Sc2ccccc21`, the ROS induction (% of piperlongumine) is -12.4%. On to `NC(=O)N1CCc2ccccc21`, for which the ROS induction (% of piperlongumine) was 6.65%. On to `O=C(COC(=O)c1cc2ccccc2cc1O)c1ccc(OCc2ccccc2)cc1`, for which the ROS induction (% of piperlongumine) was 6.42%. On to `C[C@H]1CN([C@@H](C)CO)C(=O)c2cc(NC(=O)Cc3cn(C)c4ccccc34)ccc2O[C@@H]1CN(C)Cc1ccc(Cl)c(Cl)c1`, for which the ROS induction (% of piperlongumine) was 118% (active). As to `O=C(NCc1cccnc1)c1cnn2c(C(F)F)cc(-c3ccccc3)nc12`, the ROS induction (% of piperlongumine) was 170% (active). Then `NS(=O)(=O)c1ccc(CCNC2=CC(=O)OC23CCCCC3)cc1`, with -9.03%. Then `C[C@@H]1CN([C@H](C)CO)C(=O)Cc2cc(NS(=O)(=O)c3cn(C)cn3)ccc2O[C@@H]1CN(C)C(=O)Nc1ccccc1`, with -5.68%; and `Cc1sc2ncnc(SCC(=O)Nc3ccccc3)c2c1-c1ccccc1`, with -2.63%; and `COc1ccc(C2NNC(=S)S2)cc1` (stereo not drawn), with -8.92%.

With `C[C@H]1CN([C@@H](C)CO)C(=O)Cc2cc(NS(=O)(=O)c3cn(C)cn3)ccc2O[C@H]1CN(C)C(=O)Nc1ccc(F)cc1`, the ROS induction (% of piperlongumine) was 29.3%. Take `FC(F)(F)c1cccc(NC(=S)Nc2cc(-c3cccs3)[nH]n2)c1`: the ROS induction (% of piperlongumine) is -6.71%.

For `COc1ccc(CCNC(=O)c2cc3ccccc3c(=O)o2)cc1OC`, the ROS induction (% of piperlongumine) is 19.8%. Regarding `COC(=O)/C=C1\SC(=NC(=O)c2ccc(F)cc2)NC1=O`, the ROS induction (% of piperlongumine) was 1.03%.

With `Cc1noc(C)c1NC(=O)N(C)C[C@H]1Oc2ccc(NC(=O)C3CCCCC3)cc2CC(=O)N([C@@H](C)CO)C[C@H]1C`, the ROS induction (% of piperlongumine) is -5.41%. To `Cc1ccc2nc(Nc3ccccc3)cc(C)c2c1` belongs 178% (active); to `COC(=O)C(CC#Cc1ccc2c(c1)[C@]1(C(=O)N2)[C@H](c2ccc(O)cc2)N2[C@H](c3ccccc3)[C@H](c3ccccc3)OC(=O)[C@H]2[C@@H]1C(=O)NC[C@H](O)c1ccccc1)C(=O)OC`, 16.4%.

In the case of `CC(C)C1Cc2c(sc3nc(SCC(=O)Nc4ccccc4)nc(N)c23)CO1` (stereo not drawn), the ROS induction (% of piperlongumine) was 44%. As for `COCCCNC(=O)[C@@]1(Cc2ccccc2)COC(c2ccc(OCCCO)cc2)=N1`, the ROS induction (% of piperlongumine) is 11.7%. Turning to `Cc1ccc(C(=O)N/C(=C\c2ccccc2)C(=O)Nc2c(C)n(C)n(-c3ccccc3)c2=O)cc1`, the ROS induction (% of piperlongumine) was 0.477%. Regarding `COc1ccccc1N(CC(=O)Nc1ccc(C(F)(F)F)cc1)S(C)(=O)=O`, the ROS induction (% of piperlongumine) was 4.82%. To `C[C@@H]1CN([C@H](C)CO)C(=O)c2cc(NC(=O)Nc3ccccc3)ccc2O[C@H]1CN(C)S(=O)(=O)c1ccc(F)cc1` belongs 9.94%; to `C[C@H]1CN([C@@H](C)CO)C(=O)Cc2cc(NC(=O)Nc3ccc4c(c3)OCO4)ccc2O[C@H]1CN(C)Cc1ccc(C(=O)Nc2ccccc2N)cc1`, 29.3%; to `COc1ccc(/C=C(/NC(=O)c2ccccc2)C(=O)N2CC3(C)CC2CC(C)(C)C3)cc1` (stereo not drawn), 1.8%. Regarding `c1ccc(Nc2ncnc3sc(-c4ccccc4)cc23)cc1`, the ROS induction (% of piperlongumine) is 130% (active).
